Test results reported in the supplement of paper PMC10849652.
The full data set covers some 8,800 targets. This sample favours those with a hit. About 0.5% of all pairs of compound and target were hits.

Experiments:
Experiment in all cases: log2 fold change, soluble protein after heating vs DMSO (PISA); higher = thermal stabilisation; K562 lysate, 10 uM; active = over 0.2 and 3.5 SD of the protein, either way, in both replicates (recomputed)
[1] = compound: NCC(=O)Nc1ccc(-n2nc(C(F)(F)F)cc2-c2ccc3c(ccc4ccccc43)c2)cc1
Summary of the method: (§1)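 To prepare the extract, K562 pellets were dounce-homogenised in PBS pH 7.4 with 1 mM MgCl2, giving crude material at 1 mg/mL protein. This was treated with 10 μM compound for 30 min, then heated in aliquots for 3 min over 48°C-58°C before pooling and addition of NP-40 to 0.5% at 4°C. Centrifugation at 21,000xg for 90 min left soluble protein in the supernatant, which TMTpro 16plex LC-MS/MS quantified with equalised channel sums. Results are log-two fold changes in thermal stability compared with solvent controls, from duplicates.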

vorinostat = compound: O=C(CCCCCCC(=O)Nc1ccccc1)NO [vorinostat]
Summary of the method: as §1

silmitasertib = compound: O=C(O)c1ccc2c(c1)nc(Nc1cccc(Cl)c1)c1ccncc12 [silmitasertib]
Summary of the method: as §1

[2] = compound: O=C1NC(=O)C(c2cnc3ccccn23)=C1c1cn2c3c(cc(F)cc13)CN(C(=O)N1CCCCC1)CC2
Summary of the method: as §1

entospletinib = compound: c1cn2cc(-c3ccc4cn[nH]c4c3)nc(Nc3ccc(N4CCOCC4)cc3)c2n1 [entospletinib]
Summary of the method: as §1

Measured: log2 fold change

MYO1D (UniProt O94832)
active: vorinostat -0.418
inactive: [1] 0.046 | silmitasertib 0.012 | [2] -0.027 | entospletinib -0.002

NCOR1 (UniProt O75376)
active: vorinostat -0.239
inactive: [1] 0.021 | silmitasertib -0.035 | [2] 0.014 | entospletinib -0.01

NQO1 (UniProt P15559)
inactive: [1] 0.008 | vorinostat -0.132 | silmitasertib 0.038 | [2] 0.023 | entospletinib -0.027

NDUFS1 isoform 2 (UniProt P28331)
inactive: [1] -0.006 | vorinostat 0.118 | silmitasertib 0.032 | [2] -0.052 | entospletinib -0.014

NPM3 (UniProt O75607)
inactive: [1] -0.049 | vorinostat -0.012 | silmitasertib 0.021 | [2] -0.019 | entospletinib -0.037

OSBPL3 isoform 2 (UniProt Q9H4L5)
active: vorinostat -0.36 | silmitasertib 0.402
inactive: [1] -0.087 | [2] 0.062 | entospletinib 0.052

NCKAP1L (UniProt P55160)
inactive: [1] 0.288 | silmitasertib -0.039 | [2] -0.001 | entospletinib 0.029
active: vorinostat -0.444

PANK1 (UniProt Q8TE04)
Sequence of UniProt Q8TE04 (Q8TE04 whole entry, looked up): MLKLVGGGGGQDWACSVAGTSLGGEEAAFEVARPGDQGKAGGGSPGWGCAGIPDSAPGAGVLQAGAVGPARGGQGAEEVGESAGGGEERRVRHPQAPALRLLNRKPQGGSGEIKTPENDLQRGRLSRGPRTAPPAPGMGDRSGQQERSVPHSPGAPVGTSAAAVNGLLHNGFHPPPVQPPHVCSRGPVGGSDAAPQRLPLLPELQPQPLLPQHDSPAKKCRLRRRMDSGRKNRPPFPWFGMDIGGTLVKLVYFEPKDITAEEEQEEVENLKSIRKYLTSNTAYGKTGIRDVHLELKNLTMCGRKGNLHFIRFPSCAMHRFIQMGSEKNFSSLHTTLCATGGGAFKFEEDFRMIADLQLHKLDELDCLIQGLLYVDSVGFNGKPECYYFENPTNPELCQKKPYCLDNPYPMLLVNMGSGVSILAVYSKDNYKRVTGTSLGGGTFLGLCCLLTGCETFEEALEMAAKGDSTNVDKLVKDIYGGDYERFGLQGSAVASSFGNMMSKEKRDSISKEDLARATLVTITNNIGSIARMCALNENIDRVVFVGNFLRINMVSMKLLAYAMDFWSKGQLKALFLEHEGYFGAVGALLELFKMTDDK
inactive: [1] 0.01 | vorinostat -0.084 | silmitasertib 0.004 | [2] -0.039 | entospletinib 0.08

NADK2 (UniProt Q4G0N4)
Sequence of UniProt Q4G0N4 (Q4G0N4 whole entry, looked up): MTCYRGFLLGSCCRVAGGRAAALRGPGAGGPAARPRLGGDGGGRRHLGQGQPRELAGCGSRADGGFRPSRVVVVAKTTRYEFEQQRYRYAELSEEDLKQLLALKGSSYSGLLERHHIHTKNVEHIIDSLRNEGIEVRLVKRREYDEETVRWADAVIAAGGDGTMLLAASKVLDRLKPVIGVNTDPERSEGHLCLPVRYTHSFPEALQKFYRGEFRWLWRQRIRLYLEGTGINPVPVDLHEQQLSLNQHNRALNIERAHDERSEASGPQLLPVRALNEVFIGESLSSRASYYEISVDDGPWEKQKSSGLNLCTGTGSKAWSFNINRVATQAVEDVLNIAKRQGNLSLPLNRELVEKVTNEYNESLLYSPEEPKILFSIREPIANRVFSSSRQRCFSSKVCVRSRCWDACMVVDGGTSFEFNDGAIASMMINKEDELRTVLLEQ
inactive: [1] -0.002 | vorinostat -0.106 | silmitasertib 0.044 | [2] 0.003 | entospletinib -0.001

NT5DC2 isoform 2 (UniProt Q9H857)
active: vorinostat -0.272
inactive: [1] 0.013 | silmitasertib -0.019 | [2] 0 | entospletinib -0.013

NAA38 isoform 2 (UniProt Q9BRA0)
inactive: [1] -0.015 | vorinostat -0.088 | silmitasertib 0.009 | [2] 0.04 | entospletinib -0.035

NPTN (UniProt Q9Y639)
inactive: [1] 0.067 | vorinostat 0.078 | silmitasertib -0.031 | [2] 0.04 | entospletinib 0.096

NFATC1 (UniProt O95644)
Sequence of UniProt O95644 (O95644 whole entry, looked up): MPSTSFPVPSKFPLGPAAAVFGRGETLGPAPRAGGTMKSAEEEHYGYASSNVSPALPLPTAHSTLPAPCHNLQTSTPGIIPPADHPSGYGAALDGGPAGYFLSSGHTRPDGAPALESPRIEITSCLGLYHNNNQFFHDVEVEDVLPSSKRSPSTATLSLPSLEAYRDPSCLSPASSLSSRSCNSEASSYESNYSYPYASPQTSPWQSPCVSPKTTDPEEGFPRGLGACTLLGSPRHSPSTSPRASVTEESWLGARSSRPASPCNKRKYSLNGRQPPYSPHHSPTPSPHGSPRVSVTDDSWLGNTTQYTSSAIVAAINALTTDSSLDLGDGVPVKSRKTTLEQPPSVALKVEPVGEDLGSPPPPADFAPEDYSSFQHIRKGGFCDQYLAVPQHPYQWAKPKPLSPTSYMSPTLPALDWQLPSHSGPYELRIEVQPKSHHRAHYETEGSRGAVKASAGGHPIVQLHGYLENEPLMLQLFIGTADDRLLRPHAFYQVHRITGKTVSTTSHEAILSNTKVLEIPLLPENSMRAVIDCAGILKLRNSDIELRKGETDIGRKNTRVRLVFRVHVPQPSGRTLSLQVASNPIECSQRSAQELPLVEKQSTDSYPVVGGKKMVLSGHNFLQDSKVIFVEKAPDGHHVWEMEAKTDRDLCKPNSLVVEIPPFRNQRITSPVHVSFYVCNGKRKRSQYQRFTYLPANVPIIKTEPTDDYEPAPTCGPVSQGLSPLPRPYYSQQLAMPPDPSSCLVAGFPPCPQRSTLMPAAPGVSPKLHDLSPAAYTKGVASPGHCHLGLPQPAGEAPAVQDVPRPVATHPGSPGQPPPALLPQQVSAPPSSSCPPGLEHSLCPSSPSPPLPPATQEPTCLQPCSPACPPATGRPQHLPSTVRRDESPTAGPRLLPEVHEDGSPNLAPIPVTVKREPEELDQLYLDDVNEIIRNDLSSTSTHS
inactive: [1] 0.014 | silmitasertib 0.07 | [2] 0.033 | entospletinib -0.047
active: vorinostat -0.364

NEK9 (UniProt Q8TD19)
active: vorinostat -0.45
inactive: [1] -0.03 | silmitasertib 0.052 | [2] -0.013 | entospletinib 0.013

NCAPH2 (UniProt Q6IBW4)
inactive: [1] 0.052 | silmitasertib 0 | [2] 0.037 | entospletinib -0.008
active: vorinostat -0.277

MRPS12 (UniProt O15235)
inactive: [1] -0.005 | silmitasertib -0.011 | [2] -0.013 | entospletinib -0.046
active: vorinostat -0.35

MRPL53 (UniProt Q96EL3)
inactive: [1] -0.052 | vorinostat -0.119 | silmitasertib 0.042 | [2] -0.024 | entospletinib 0.033

OSGEP (UniProt Q9NPF4)
Sequence of UniProt Q9NPF4 (Q9NPF4 whole entry, looked up): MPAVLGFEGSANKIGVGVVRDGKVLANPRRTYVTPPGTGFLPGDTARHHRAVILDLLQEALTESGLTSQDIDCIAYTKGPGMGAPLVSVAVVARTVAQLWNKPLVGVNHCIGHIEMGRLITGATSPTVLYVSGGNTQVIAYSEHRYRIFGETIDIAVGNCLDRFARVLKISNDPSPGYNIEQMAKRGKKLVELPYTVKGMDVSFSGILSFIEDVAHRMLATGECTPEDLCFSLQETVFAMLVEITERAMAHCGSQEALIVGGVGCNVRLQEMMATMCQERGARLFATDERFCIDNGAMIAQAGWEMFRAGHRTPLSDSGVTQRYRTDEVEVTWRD
inactive: [1] -0.001 | vorinostat -0.038 | silmitasertib -0.109 | [2] 0.016 | entospletinib 0.002

ORC3 isoform 2 (UniProt Q9UBD5)
active: vorinostat -0.409
inactive: [1] -0.012 | silmitasertib 0.023 | [2] 0.052 | entospletinib 0.013

NOB1 (UniProt Q9ULX3)
inactive: [1] 0.017 | vorinostat -0.128 | silmitasertib 0.048 | [2] -0.024 | entospletinib 0.024

MRPL58 (UniProt Q14197)
inactive: [1] 0.02 | vorinostat -0.053 | silmitasertib -0.008 | [2] 0.038 | entospletinib 0.041

ORC2 (UniProt Q13416)
active: vorinostat -0.285
inactive: [1] 0 | silmitasertib 0.007 | [2] 0.049 | entospletinib 0.021

MTA1 (UniProt Q13330)
active: vorinostat -0.212
inactive: [1] -0.005 | silmitasertib -0.037 | [2] 0.016 | entospletinib -0.036

MXRA7 (UniProt P84157)
Sequence of UniProt P84157 (P84157 whole entry, looked up): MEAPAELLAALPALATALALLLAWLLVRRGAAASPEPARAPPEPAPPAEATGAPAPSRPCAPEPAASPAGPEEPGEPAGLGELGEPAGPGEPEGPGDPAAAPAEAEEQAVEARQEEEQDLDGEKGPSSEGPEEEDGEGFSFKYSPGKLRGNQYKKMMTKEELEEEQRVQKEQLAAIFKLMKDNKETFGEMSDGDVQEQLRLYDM
inactive: [1] 0.118 | vorinostat 0.262 | silmitasertib -0.102 | [2] 0.099 | entospletinib 0.021

NUDT4 isoform 2 (UniProt Q9NZJ9)
inactive: [1] 0.057 | silmitasertib -0.034 | [2] 0.018 | entospletinib -0.023
active: vorinostat -0.336

MYOM1 (UniProt P52179)
inactive: [1] 0.062 | vorinostat 0.055 | silmitasertib 0.014 | [2] 0.292 | entospletinib 0.028

PAN2 isoform 2 (UniProt Q504Q3)
inactive: [1] 0.11 | vorinostat -0.097 | silmitasertib 0.038 | [2] -0.056 | entospletinib 0.038

NCAPH (UniProt Q15003)
inactive: [1] -0.031 | silmitasertib 0.009 | [2] -0.01 | entospletinib -0.004
active: vorinostat -0.33

NTMT1 (UniProt Q9BV86)
active: vorinostat -0.366
inactive: [1] 0.008 | silmitasertib 0.026 | [2] 0.01 | entospletinib 0.049

OSBP2 (UniProt Q969R2)
inactive: [1] 0.025 | vorinostat 0.055 | silmitasertib -0.147 | [2] 0.023 | entospletinib -0.102

NIPBL (UniProt Q6KC79)
inactive: [1] -0.024 | silmitasertib 0.101 | [2] -0.005 | entospletinib 0.071
active: vorinostat -0.357

OGFR (UniProt Q9NZT2)
active: vorinostat -0.285
inactive: [1] -0.036 | silmitasertib 0.02 | [2] -0.018 | entospletinib -0.061

MRPS18A isoform 2 (UniProt Q9NVS2)
inactive: [1] 0.008 | vorinostat 0.021 | silmitasertib 0.048 | [2] 0.019 | entospletinib -0.052

NIPSNAP3A (UniProt Q9UFN0)
inactive: [1] 0.03 | vorinostat 0.136 | silmitasertib -0.061 | [2] 0.017 | entospletinib -0.021

NSUN2 (UniProt Q08J23)
active: vorinostat -0.42
inactive: [1] 0.004 | silmitasertib 0.03 | [2] -0.007 | entospletinib 0.011

MVB12A (UniProt Q96EY5)
inactive: [1] -0.002 | silmitasertib -0.016 | [2] 0.016 | entospletinib 0.042
active: vorinostat -0.812

MTFP1 (UniProt Q9UDX5)
Sequence of UniProt Q9UDX5 (Q9UDX5 whole entry, looked up): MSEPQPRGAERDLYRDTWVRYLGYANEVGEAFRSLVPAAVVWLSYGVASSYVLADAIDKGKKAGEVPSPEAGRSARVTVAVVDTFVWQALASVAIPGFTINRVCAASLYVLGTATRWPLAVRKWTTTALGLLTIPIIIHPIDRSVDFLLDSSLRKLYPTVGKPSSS
inactive: [1] -0.04 | vorinostat 0.102 | silmitasertib -0.007 | [2] 0.02 | entospletinib -0.009

OTUD7B (UniProt Q6GQQ9)
Sequence of UniProt Q6GQQ9 (Q6GQQ9 whole entry, looked up): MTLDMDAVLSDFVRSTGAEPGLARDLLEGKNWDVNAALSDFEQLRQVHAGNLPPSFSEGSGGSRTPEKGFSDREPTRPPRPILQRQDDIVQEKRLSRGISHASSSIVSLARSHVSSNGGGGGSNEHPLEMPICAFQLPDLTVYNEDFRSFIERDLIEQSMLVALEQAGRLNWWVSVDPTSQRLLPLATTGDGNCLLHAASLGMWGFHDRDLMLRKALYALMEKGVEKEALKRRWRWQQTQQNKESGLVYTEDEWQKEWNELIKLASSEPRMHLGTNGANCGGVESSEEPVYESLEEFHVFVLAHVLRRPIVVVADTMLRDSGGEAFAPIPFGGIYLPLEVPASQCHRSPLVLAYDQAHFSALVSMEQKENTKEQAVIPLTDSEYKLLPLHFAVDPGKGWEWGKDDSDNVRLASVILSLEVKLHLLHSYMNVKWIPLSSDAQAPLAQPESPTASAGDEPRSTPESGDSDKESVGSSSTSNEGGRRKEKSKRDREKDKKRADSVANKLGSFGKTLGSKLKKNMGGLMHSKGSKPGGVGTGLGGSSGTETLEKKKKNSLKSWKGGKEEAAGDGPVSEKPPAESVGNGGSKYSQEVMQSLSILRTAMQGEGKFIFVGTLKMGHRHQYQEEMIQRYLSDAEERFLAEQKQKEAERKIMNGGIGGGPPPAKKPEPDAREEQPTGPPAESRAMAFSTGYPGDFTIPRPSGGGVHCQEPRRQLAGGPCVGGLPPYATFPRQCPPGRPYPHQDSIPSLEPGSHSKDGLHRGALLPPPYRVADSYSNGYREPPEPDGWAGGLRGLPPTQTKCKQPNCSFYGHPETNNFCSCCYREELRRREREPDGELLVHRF
active: vorinostat 0.331
inactive: [1] 0.044 | silmitasertib -0.038 | [2] 0.194 | entospletinib -0.04

NARF (UniProt Q9UHQ1)
inactive: [1] -0.05 | silmitasertib -0.016 | [2] -0.008 | entospletinib -0.054
active: vorinostat -0.243

MSH6 (UniProt P52701)
active: vorinostat -0.287
inactive: [1] 0.008 | silmitasertib 0.063 | [2] 0.016 | entospletinib -0.012

MSH3 (UniProt P20585)
Sequence of UniProt P20585 (P20585 whole entry, looked up): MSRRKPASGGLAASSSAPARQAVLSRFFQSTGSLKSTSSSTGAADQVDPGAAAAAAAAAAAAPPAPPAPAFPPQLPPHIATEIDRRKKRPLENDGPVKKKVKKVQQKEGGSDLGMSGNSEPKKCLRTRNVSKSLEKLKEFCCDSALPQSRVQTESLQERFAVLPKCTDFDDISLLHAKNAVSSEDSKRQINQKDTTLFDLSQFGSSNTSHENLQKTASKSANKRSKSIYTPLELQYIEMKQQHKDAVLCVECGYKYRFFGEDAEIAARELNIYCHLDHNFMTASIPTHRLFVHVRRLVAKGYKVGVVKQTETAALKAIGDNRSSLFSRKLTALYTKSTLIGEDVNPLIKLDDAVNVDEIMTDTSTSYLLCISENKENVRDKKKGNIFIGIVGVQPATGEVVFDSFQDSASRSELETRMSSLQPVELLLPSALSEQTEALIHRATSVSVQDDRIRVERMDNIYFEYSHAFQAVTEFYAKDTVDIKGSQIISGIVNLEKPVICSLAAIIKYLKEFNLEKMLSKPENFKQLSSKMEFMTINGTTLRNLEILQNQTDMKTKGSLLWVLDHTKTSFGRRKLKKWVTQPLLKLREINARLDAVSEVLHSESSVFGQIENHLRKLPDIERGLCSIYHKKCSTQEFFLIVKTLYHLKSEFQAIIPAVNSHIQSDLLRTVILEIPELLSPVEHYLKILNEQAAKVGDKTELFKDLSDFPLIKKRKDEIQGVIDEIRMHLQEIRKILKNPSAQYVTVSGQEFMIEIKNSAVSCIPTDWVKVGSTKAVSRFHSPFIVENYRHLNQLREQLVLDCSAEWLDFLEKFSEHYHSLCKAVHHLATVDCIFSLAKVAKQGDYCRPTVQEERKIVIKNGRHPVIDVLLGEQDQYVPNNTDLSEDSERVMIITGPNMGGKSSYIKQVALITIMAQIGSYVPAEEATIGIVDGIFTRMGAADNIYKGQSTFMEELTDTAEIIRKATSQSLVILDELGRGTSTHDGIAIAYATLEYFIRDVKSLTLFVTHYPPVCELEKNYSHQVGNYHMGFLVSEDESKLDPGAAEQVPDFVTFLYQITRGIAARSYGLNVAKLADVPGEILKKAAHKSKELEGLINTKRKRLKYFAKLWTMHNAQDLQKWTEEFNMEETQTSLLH
inactive: [1] 0.044 | silmitasertib 0.055 | [2] -0.017 | entospletinib 0.025
active: vorinostat -0.316

NAA30 (UniProt Q147X3)
inactive: [1] -0.019 | silmitasertib 0.047 | [2] 0.009 | entospletinib -0.003
active: vorinostat -0.235

NCK1 (UniProt P16333)
active: vorinostat -0.281
inactive: [1] 0.048 | silmitasertib 0.01 | [2] -0.014 | entospletinib 0.019

OGT (UniProt O15294)
inactive: [1] 0.002 | silmitasertib 0.035 | [2] 0.045 | entospletinib 0.021
active: vorinostat -0.42

NCAPD3 (UniProt P42695)
active: vorinostat -0.562
inactive: [1] -0.005 | silmitasertib 0.034 | [2] -0.022 | entospletinib -0.007

NFKBIB (UniProt Q15653)
Sequence of UniProt Q15653 (Q15653 whole entry, looked up): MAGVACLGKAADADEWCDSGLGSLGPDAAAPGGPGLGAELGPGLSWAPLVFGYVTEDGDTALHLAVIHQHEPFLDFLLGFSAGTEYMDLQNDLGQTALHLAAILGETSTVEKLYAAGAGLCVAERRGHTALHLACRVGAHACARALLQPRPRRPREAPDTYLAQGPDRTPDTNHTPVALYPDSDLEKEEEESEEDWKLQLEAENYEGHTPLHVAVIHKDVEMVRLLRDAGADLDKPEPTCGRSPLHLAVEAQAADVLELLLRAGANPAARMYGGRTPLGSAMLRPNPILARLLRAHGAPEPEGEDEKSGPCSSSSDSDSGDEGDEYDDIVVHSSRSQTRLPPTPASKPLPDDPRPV
inactive: [1] -0.052 | vorinostat -0.204 | silmitasertib 0.04 | [2] 0.024 | entospletinib 0

NF1 (UniProt P21359)
active: vorinostat -0.634
inactive: [1] 0.03 | silmitasertib 0.037 | [2] 0.01 | entospletinib 0.025

NIFK (UniProt Q9BYG3)
inactive: [1] 0.063 | vorinostat 0.063 | silmitasertib -0.001 | [2] 0.047 | entospletinib 0.044

NUP210 (UniProt Q8TEM1)
active: vorinostat 0.276
inactive: [1] -0.006 | silmitasertib 0.022 | [2] -0.013 | entospletinib -0.038

NOSTRIN (UniProt Q8IVI9)
active: vorinostat -0.27
inactive: [1] -0.083 | silmitasertib 0.028 | [2] 0.019 | entospletinib 0.018

PAFAH1B3 (UniProt Q15102)
inactive: [1] -0.013 | vorinostat -0.179 | silmitasertib 0.041 | [2] 0.003 | entospletinib -0.052

NDUFAF5 (UniProt Q5TEU4)
inactive: [1] -0.023 | vorinostat 0.065 | silmitasertib 0.002 | [2] -0.006 | entospletinib -0.046

NARS2 (UniProt Q96I59)
active: vorinostat -0.344
inactive: [1] 0.063 | silmitasertib 0.05 | [2] -0.029 | entospletinib -0.079
